Assay results reported in PubChem BioAssay (NCATS).
Results filed as inconclusive are left out. Activity calls are given as the source filed them. Calls follow the shape of the dose curve; as a rule, active = well fitted curve in the direction sought with a large enough effect; inconclusive = small, poorly fitted or top-dose-only effect, or another doubt; inactive = no such curve, though single readings can be large; an effect the other way counts as inactive or inconclusive.

Assays:
NIH3T3 = assay: qHTS assay to identify novel small-molecules to repurpose for Merkel cell carcinoma treatment (AID 1296009); conditions: MCC and control cell lines, CellTiter-Glo viability, 72 h; at 44.8 µM (top of the series) unless noted; also: nearly all actives have a fitted effect of over 60% in size
How it was run: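 72 hr, 37 degree celsius; NPC 8-pt / MIPE 11-pt dose response; compound pinned in DMSO; CellTiter-Glo, 10 min RT, luminescence; normalized to no-cell and DMSO controls.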

C33A = assay: Primary qHTS to identify gynecologic anti-cancer compounds using libraries of approved drugs and bioactive compounds (AID 1345084); conditions: Gynecologic cancer cell panel viability, ATPlite luminescence, 48 h; series mostly up to 57.5 µM; also: % is scaled to controls: 0 for no effect and ±100 for the full control effect; nearly all actives have a fitted effect of over 55% in size
How it was run: (§1)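 Luminescence from the ATPlite ATP-monitoring reagent indicates viable cell number; lower signal means cytotoxicity. Cells received compound 16 h after seeding and were exposed for 48 h across five concentrations.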

CAOV3 = assay: as above; conditions: Gynecologic cancer cell panel viability, ATPlite luminescence, 48 h; series mostly up to 57.5 µM
How it was run: as §1

CASKI = assay: as above; conditions: Gynecologic cancer cell panel viability, ATPlite luminescence, 48 h; series mostly up to 57.5 µM
How it was run: as §1

Es-2 = assay: as above; conditions: Gynecologic cancer cell panel viability, ATPlite luminescence, 48 h; series mostly up to 57.5 µM
How it was run: as §1

HeLa = assay: as above; conditions: Gynecologic cancer cell panel viability, ATPlite luminescence, 48 h; series mostly up to 57.5 µM
How it was run: as §1

Hek293T = assay: as above; conditions: Gynecologic cancer cell panel viability, ATPlite luminescence, 48 h, control line for the selectivity index; series mostly up to 57.5 µM
How it was run: as §1

JEG-3 = assay: as above; conditions: Gynecologic cancer cell panel viability, ATPlite luminescence, 48 h; series mostly up to 57.5 µM
How it was run: as §1

OV90 = assay: as above; conditions: Gynecologic cancer cell panel viability, ATPlite luminescence, 48 h; series mostly up to 57.5 µM
How it was run: as §1

PA-1 = assay: as above; conditions: Gynecologic cancer cell panel viability, ATPlite luminescence, 48 h; series mostly up to 57.5 µM
How it was run: as §1

SKOV3 = assay: as above; conditions: Gynecologic cancer cell panel viability, ATPlite luminescence, 48 h; series mostly up to 57.5 µM
How it was run: as §1

Tov-21-G = assay: as above; conditions: Gynecologic cancer cell panel viability, ATPlite luminescence, 48 h; series mostly up to 57.5 µM
How it was run: as §1

Tov112D = assay: as above; conditions: Gynecologic cancer cell panel viability, ATPlite luminescence, 48 h; series mostly up to 57.5 µM
How it was run: as §1

COC12CC3C(C(C)C1=CC(=O)O2)C(O)C(OC(C)=O)C1C(C)(C)C(OC(C)=O)CCC31C (configuration not stated)
inactive: outcome (NIH3T3) inactive [at 17.4 µM] | Potency (C33A) | Potency (CAOV3) | Potency (CASKI) | Potency (Es-2) | Potency (HeLa) | Potency (Hek293T) | Potency (JEG-3) | Potency (OV90) | Potency (PA-1) | Potency (SKOV3) | Potency (Tov-21-G) | Potency (Tov112D)

CC1=CC2(O)/C=C/C(C)(O)CC(O)/C=C/C(=O)OC23C(=O)NC(CC(C)C)C3C1C (configuration not stated)
inactive: outcome (NIH3T3) inactive [at 17.4 µM] | Potency (C33A) | Potency (CAOV3) | Potency (CASKI) | Potency (Es-2) | Potency (HeLa) | Potency (Hek293T) | Potency (JEG-3) | Potency (OV90) | Potency (PA-1) | Potency (SKOV3) | Potency (Tov-21-G) | Potency (Tov112D)

CC(/C=C/C1(O)C(C)CC(O)CC1(C)C)OC1OC(CO)C(O)C(O)C1O (configuration not stated)
inactive: outcome (NIH3T3) | Potency (C33A) | Potency (CAOV3) | Potency (CASKI) | Potency (Es-2) | Potency (HeLa) | Potency (Hek293T) | Potency (JEG-3) | Potency (OV90) | Potency (PA-1) | Potency (SKOV3) | Potency (Tov-21-G) | Potency (Tov112D)

CC1OC(O[C@H]2[C@@H](O)C[C@@]3(C)C([C@H](O)C[C@]4(C)C3CC=C3C5CC(C)(C)CC[C@]5(C(=O)OC5OC(CO)C(O)C(O)C5OC5OCC(OC6OCC(OC7OCC(O)C(O)C7O)C(O)C6O)C(OC6OCC(O)(CO)C6O)C5O)CC[C@]34C)[C@]2(C)CO)C(O)C(O)C1O (some centres not stated)
inactive: outcome (NIH3T3) inactive [at 9.27 µM] | activity change, negative = cytotoxicity (C33A) 4.56% [at 6.55 µM] | activity change, negative = cytotoxicity (CAOV3) -2.76% [at 6.55 µM] | activity change, negative = cytotoxicity (CASKI) 1.71% [at 6.55 µM] | activity change, negative = cytotoxicity (Es-2) -1.65% [at 6.55 µM] | activity change, negative = cytotoxicity (HeLa) 2.57% [at 6.55 µM] | activity change, negative = cytotoxicity (Hek293T) -2% [at 6.55 µM] | activity change, negative = cytotoxicity (JEG-3) -1.46% [at 6.55 µM] | activity change, negative = cytotoxicity (OV90) 3.36% [at 6.55 µM] | activity change, negative = cytotoxicity (PA-1) 2.16% [at 6.55 µM] | activity change, negative = cytotoxicity (SKOV3) -0.54% [at 6.55 µM] | activity change, negative = cytotoxicity (Tov-21-G) -10.9% [at 6.55 µM] | activity change, negative = cytotoxicity (Tov112D) 7.32% [at 6.55 µM]

CC(=O)OCC(=O)O[C@@H]1[C@H]2[C@@H](OC(=O)c3ccccc3)[C@@H](C)C[C@]2(O)[C@H](OC(C)=O)C2(C)[C@H]3CC(C)(C)C(=O)[C@@H]3CC1(OC(C)=O)[C@@H]2OC(C)=O (some centres not stated)
inactive: outcome (NIH3T3) inactive [at 17.4 µM] | Potency (C33A) | Potency (CAOV3) | Potency (CASKI) | Potency (Es-2) | Potency (HeLa) | Potency (Hek293T) | Potency (JEG-3) | Potency (OV90) | Potency (PA-1) | Potency (SKOV3) | Potency (Tov-21-G) | Potency (Tov112D)

COC1=CC(=O)C[C@@H](C)[C@]12Oc1cc(OC)cc(OC)c1C2=O
inactive: outcome (NIH3T3) | Potency (C33A) | Potency (CAOV3) | Potency (CASKI) | Potency (Es-2) | Potency (HeLa) | Potency (Hek293T) | Potency (JEG-3) | Potency (OV90) | Potency (PA-1) | Potency (SKOV3) | Potency (Tov-21-G) | Potency (Tov112D)

C=CCc1ccc(O[C@@H]2O[C@H](CO[C@@H]3O[C@H](CO)[C@@H](O)[C@H](O)[C@H]3O)[C@@H](O)[C@H](O)[C@H]2O)c(O)c1
inactive: outcome (NIH3T3) inactive [at 17.4 µM] | Potency (C33A) | Potency (CAOV3) | Potency (CASKI) | Potency (Es-2) | Potency (HeLa) | Potency (Hek293T) | Potency (JEG-3) | Potency (OV90) | Potency (PA-1) | Potency (SKOV3) | Potency (Tov-21-G) | Potency (Tov112D)

Cc1onc(-c2ccccc2)c1C(=O)N[C@@H]1C(=O)N2[C@@H]1SC(C)(C)[C@@H]2C(=O)O
inactive: outcome (NIH3T3) | Potency (C33A) | Potency (CAOV3) | Potency (CASKI) | Potency (Es-2) | Potency (HeLa) | Potency (Hek293T) | Potency (JEG-3) | Potency (OV90) | Potency (PA-1) | Potency (SKOV3) | Potency (Tov-21-G) | Potency (Tov112D)

Nc1nonc1C(=Nc1ccc(F)c(Cl)c1)NO
inactive: outcome (NIH3T3) | Potency (C33A) | Potency (CAOV3) | Potency (CASKI) | Potency (Es-2) | Potency (HeLa) | Potency (Hek293T) | Potency (JEG-3) | Potency (OV90) | Potency (PA-1) | Potency (SKOV3) | Potency (Tov-21-G) | Potency (Tov112D)

CC1CCC23COC(=O)C2=CC(O)CC3C1(C)CCC1=CC(=O)OC1O (configuration not stated)
inactive: outcome (NIH3T3) | Potency (C33A) | Potency (CAOV3) | Potency (CASKI) | Potency (Es-2) | Potency (HeLa) | Potency (Hek293T) | Potency (JEG-3) | Potency (OV90) | Potency (PA-1) | Potency (Tov-21-G) | Potency (Tov112D)

CC(C(=O)O)C1CCC2(C)C3C(=O)C=C4C(CCC(=O)C4(C)C)C3(C)CCC12C (configuration not stated)
inactive: outcome (NIH3T3) inactive [at 17.4 µM] | Potency (C33A) | Potency (CAOV3) | Potency (CASKI) | Potency (Es-2) | Potency (HeLa) | Potency (Hek293T) | Potency (JEG-3) | Potency (OV90) | Potency (PA-1) | Potency (Tov-21-G) | Potency (Tov112D)

C[C@@H]1C[C@H](O)/C=C/[C@H](O)[C@@H](O)CC(=O)O1
inactive: outcome (NIH3T3) | Potency (C33A) | Potency (CAOV3) | Potency (CASKI) | Potency (Es-2) | Potency (HeLa) | Potency (Hek293T) | Potency (JEG-3) | Potency (OV90) | Potency (PA-1) | Potency (SKOV3) | Potency (Tov-21-G) | Potency (Tov112D)

C/C(=C\CCC(C(=O)O)C1CCC2(C)C3=C(CCC12C)C1(C)CCC(=O)C(C)(C)C1CC3)C(=O)O (configuration not stated)
inactive: outcome (NIH3T3) inactive [at 17.4 µM] | Potency (C33A) | Potency (CAOV3) | Potency (CASKI) | Potency (Es-2) | Potency (HeLa) | Potency (Hek293T) | Potency (JEG-3) | Potency (OV90) | Potency (PA-1) | Potency (SKOV3) | Potency (Tov-21-G) | Potency (Tov112D)
